{
  "source": "PubChem BioAssay (NCATS)",
  "note": "Results filed as inconclusive are left out. A number with no mark means an inactive call. The call rests on the fitted dose curve; in most records, active means well fitted activation curve with a large enough effect; inconclusive means small, poorly fitted or top-dose-only effect; inactive means flat fitted curve, though single readings scatter.",
  "data": [
    {"test": "Primary redox qHTS assay for identification of artifact compounds. (AID 1845223);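 further: 0% = DMSO and 100% = reference compound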", "details": "Amplex Red/HRP redox cycling with DTT, fluorescence; series mostly up to 53.8 µM; redox activity (% of DA3003): at the top concentration", "in_short": "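Amplex Red (25 uM) and HRP (250 mU/mL) in HBSS, with compounds for 15 min, then 250 uM DTT for 30 min, room temperature, dark. Fluorescence 525/598 nm read; normalized to DMSO and 10 uM DA3003; Hill fit.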", "values": [
      {"smiles": "CC(C)c1ccc2c(c1)C(=O)CC1C(C)(C(=O)O)CCCC21C", "note": "(configuration not stated)", "redox activity (% of DA3003)": "16%"},
      {"smiles": "O=C(NC/C=C/CN1CCN(c2cccc(Cl)c2Cl)CC1)c1ccc(-c2ccccn2)cc1", "redox activity (% of DA3003)": "14.2%"},
      {"smiles": "COc1cc(C)c(C(=O)O[C@@H]2[C@H](O)[C@@H](CO)O[C@H]2n2ccc(=O)[nH]c2=O)c(OC)c1", "redox activity (% of DA3003)": "-17.9% [at 25.6 µM]"},
      {"smiles": "CC1(C)CCC[C@]2(C)C1CC=C(CO)[C@H]2CC/C(=C/CO)CO", "note": "(some centres not stated)", "redox activity (% of DA3003)": "-10.6%"},
      {"smiles": "COc1ccccc1Oc1c(NS(=O)(=O)c2ccc(C)cn2)nc(-c2ccncc2)nc1OC", "redox activity (% of DA3003)": "-2.42%"},
      {"smiles": "C=C(C(=O)O)[C@H]1C[C@]2(C)C(=O)CC[C@]23O[C@H]1C[C@@H]3C", "redox activity (% of DA3003)": "-11.6%"},
      {"smiles": "C=C(COC(=O)C(C)C)C1Oc2cc(C(C)=O)ccc2C1OC(=O)C(C)C", "note": "(configuration not stated)", "redox activity (% of DA3003)": "9.02%"},
      {"smiles": "CC(=O)OCC1OC(O[C@H]2CC[C@@]3(C)C(CC[C@]4(C)C3CC=C3[C@@H]5CC(C)(C)CC[C@]5(C(=O)O)CC[C@]34C)[C@]2(C)CO)C(O)C(O)C1OC1OC(C)C(O)C(OC2OCC(O)C(O)C2O)C1O", "note": "(some centres not stated)", "redox activity (% of DA3003)": "-4.45% [at 11.5 µM]"},
      {"smiles": "COc1cc(CO)cc(OC)c1O[C@@H]1O[C@H](CO)[C@@H](O)[C@H](O)[C@H]1O", "redox activity (% of DA3003)": "-10.3%"},
      {"smiles": "COc1ccc(C2(O)c3c(ccc4c3OC(C)(CCC=C(C)C)C=C4)NC(=O)C2OC)cc1", "note": "(configuration not stated)", "redox activity (% of DA3003)": "11.4% [at 25.6 µM]"},
      {"smiles": "OC[C@H]1O[C@@H](O[C@H]2[C@H](O)[C@@H](CO)O[C@@H](OCc3ccccc3)[C@@H]2O[C@@H]2OC[C@](O)(CO)[C@H]2O)[C@H](O)[C@@H](O)[C@@H]1O", "redox activity (% of DA3003)": "-12% [at 25.6 µM]"},
      {"smiles": "CC1(C)CC[C@]2(C(=O)O[C@@H]3O[C@H](CO)[C@@H](O)[C@H](O)[C@H]3O)CC[C@]3(C)C(=CCC4[C@@]5(C)CC[C@H](O[C@@H]6O[C@H](C(=O)O)[C@@H](O[C@@H]7O[C@H](CO)[C@@H](O)[C@H](O)[C@H]7O)[C@H](O)[C@H]6O[C@@H]6O[C@H](CO)[C@@H](O)[C@H](O)[C@H]6O)C(C)(C)C5CC[C@]43C)C2C1", "note": "(some centres not stated)", "redox activity (% of DA3003)": "12.6% [at 11.5 µM]"},
      {"smiles": "CCC(C)/C=C(C)/C=C/C1=CC2=C(Cl)C(=O)C(C)(OC(C)=O)C(=O)C2=CN1C(CCCN=C(N)N)C(=O)O", "note": "(configuration not stated)", "redox activity (% of DA3003)": "19.7% [at 25.6 µM]"},
      {"smiles": "FC(F)(F)c1nnc2c(Sc3ccccc3)nc3ccc(Cl)cc3n12", "redox activity (% of DA3003)": "-0.456%"},
      {"smiles": "CC(=O)[C@@H]1C[C@H](C(C)(C)O[C@@H]2O[C@H](CO)[C@@H](O)[C@H](O)[C@H]2O)CC[C@@]2(CO)OC(=O)C[C@@H]12", "redox activity (% of DA3003)": "-17.3% [at 25.6 µM]"},
      {"smiles": "Cc1cc(Cn2cnc3c2CC(C(=O)O)N(C(=O)C(c2ccccc2)c2ccccc2)C3)ccc1N(C)C", "note": "(configuration not stated)", "redox activity (% of DA3003)": "17.8%"},
      {"smiles": "C[C@@H]1CC2OC(=O)C3=C2C(CCC3O)[C@@]12C[C@@H](c1ccoc1)OC2=O", "note": "(some centres not stated)", "redox activity (% of DA3003)": "9.5%"},
      {"smiles": "O=C(/C=C/c1ccc(O)c(O)c1)O[C@H]1[C@@H]2C=CO[C@@H](O[C@@H]3O[C@H](CO)[C@@H](O)[C@H](O)[C@H]3O)[C@@H]2[C@@]2(CO)O[C@@H]12", "redox activity (% of DA3003)": "-3.32% [at 25.6 µM]"},
      {"smiles": "CC(=O)OCC1=C[C@@H]2OC(=O)C3=CO[C@@H](O[C@@H]4O[C@H](CO)[C@@H](O)[C@H](O)[C@H]4O)[C@H]1[C@@H]32", "redox activity (% of DA3003)": "-16.8% [at 25.6 µM]"},
      {"smiles": "O=C(/C=C/c1ccccc1)OC[C@H]1O[C@@H](OC(=O)c2cc(O)c(O)c(O)c2)[C@H](O)[C@@H](O)[C@@H]1O", "redox activity (% of DA3003)": "-3.66% [at 25.6 µM]"},
      {"smiles": "Cc1occc(=O)c1O[C@@H]1O[C@H](CO)[C@@H](O)[C@H](O)[C@H]1O", "redox activity (% of DA3003)": "-10.1%"},
      {"smiles": "C=C[C@H]1[C@H](O[C@@H]2O[C@H](CO)[C@@H](O)[C@H](O)[C@H]2O)OC=C(C(=O)OC)[C@H]1CCO", "redox activity (% of DA3003)": "-16.2%"},
      {"smiles": "CC(C)=C1CC2C(CCC2(C)O)C(C)(O)CC1=O", "note": "(configuration not stated)", "redox activity (% of DA3003)": "-11.3%"},
      {"smiles": "CC1CCC2(C(=O)OC3OC(CO)C(O)C(O)C3O)CCC3(C)C(=CCC4C5(C)CCC(O)C(C)(CO)C5CCC43C)C2C1(C)O", "note": "(configuration not stated)", "redox activity (% of DA3003)": "5.74% [at 25.6 µM]"},
      {"smiles": "C=CCc1cc(OC)c(OC(C)C(O)c2ccc(O)c(OC)c2)c(OC)c1", "note": "(configuration not stated)", "redox activity (% of DA3003)": "-3.86%"},
      {"smiles": "C/C=C(\\C)C(=O)OC1CC2C(CC=C3CC(OC4CC(OC)C(OC5CC(OC)C(OC6CC(OC)C(OC7CC(OC)C(OC8CC(OC)C(OC9OC(CO)C(O)C(O)C9O)C(C)O8)C(C)O7)C(C)O6)C(C)O5)C(C)O4)CCC32C)C2(O)CCC(C(C)=O)C12C", "note": "(configuration not stated)", "redox activity (% of DA3003)": "12.2% [at 11.5 µM]"},
      {"smiles": "C=C[C@@](C)(CCC=C(C)C)O[C@@H]1O[C@H](CO[C@@H]2OC[C@H](O)[C@H](O)[C@H]2O)[C@@H](O)[C@H](O)[C@H]1O", "redox activity (% of DA3003)": "-2.06% [at 25.6 µM]"}
    ]}
  ]
}
